This passage reports composite z-score and z-score results from PubChem BioAssay.

Active and inactive are the calls of the source.

For assay [1], the system named is Plasmodium falciparum Sir2 (PF13_0152, Sir2A). As to the kind of experiment: pfSir2 binders on small-molecule microarrays, primary screen, biochemical, small-molecule microarray, 635 nm fluorescence (AID 1098).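 Further: score merges spot fluorescence intensity with its signal-to-noise ratio.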 As to conditions: small-molecule microarray binding, fluorescence 635 nm; higher = more signal.
The nature of assay [2]: small-molecule microarray binders of probe aDKK1, primary screen, biochemical, biotinylated probe, 635/667 nm fluorescence (AID 1099).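 Further: score merges 667nm spot fluorescence with signal to noise across triplicate slides.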 The settings on record: higher = more signal.
Assay [3] in a line: small-molecule microarray binders of probe aCHRDL2, primary screen, biochemical, biotinylated probe, 635/667 nm fluorescence (AID 1100). The settings on record: higher = more signal.
Assay [4] is described as follows: splicing luciferase reporter signal modulators, primary screen, spliceosome inhibition project, cell-based, HEK293, splice +/- reporter (AID 1101).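 Further: HEK293 cells carrying a splicing-competent luciferase reporter gene; test concentration not given here.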 The settings on record: luminescence, 24 h, higher = more signal, called active from +8 up or from −8 down.
In assay [5] the target is Fibroblast growth factor 10 (Homo sapiens) (UniProt O15520). Description: FGF10 binders on small-molecule microarrays, primary screen, biochemical, small-molecule microarray, 635 nm fluorescence (AID 1102). As to conditions: FGF10 binding, fluorescence 635 nm, higher = more signal.
For assay [6], the system named is glycogen synthase kinase-3 (GSK3A per assay name; protocol says GSK3B). As to the kind of experiment: GSK3 binders on small-molecule microarrays, primary screen, biochemical, small-molecule microarray, 635 nm fluorescence, GSK3A (AID 1103). Further: the record names both GSK3A and GSK3B. The settings on record: small-molecule microarray binding, fluorescence 635 nm; higher = more signal.
The target of assay [7] is Epidermal growth factor receptor (Homo sapiens) (UniProt P00533). Description: EGFR binders on small-molecule microarrays, primary screen, biochemical, small-molecule microarray, 635 nm fluorescence (AID 1104).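 Further: score merges 667 nm emission intensity with spot signal to noise over triplicate slides.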 The settings on record: EGFR binding, higher = more signal.
In assay [8] the target is Follistatin-related protein 3 (Homo sapiens) (UniProt O95633). Description: FSTL3 binders on small-molecule microarrays, primary screen, biochemical, small-molecule microarray, 635 nm fluorescence (AID 1105).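 Further: score merges emission near 667 nm and signal to noise per printed spot across three slides.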 As to conditions: FSTL3 binding, higher = more signal.
Assay [9] has as its target Dickkopf-related protein 1 (Homo sapiens) (UniProt O94907). Description: DKK1 binders on small-molecule microarrays, primary screen, biochemical, small-molecule microarray, 635 nm fluorescence scan (AID 1106).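 Further: score merges emission near 667 nm with signal to noise over three replicate slides.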 The settings on record: DKK1 binding, higher = more signal.
Assay [10] concerns Inhibin beta A chain (activin A). Description: INHBA (activin A) binders on microarrays, primary screen, biochemical, small-molecule microarray, 635 nm fluorescence scan (AID 1107).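 Further: mouse activin A protein probed at 4.33 µg/mL on printed slides; score merges bound-protein fluorescence near 667 nm with spot signal-to-noise.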 The settings on record: small-molecule microarray binding, higher = more signal.
Assay [11] deals with Human papillomavirus type 1a protein E7 (residues 44-93). As to the kind of experiment: HPV1a E7 fragment binders on microarrays, primary screen, biochemical, small-molecule microarray, residues 44-93, 635 nm fluorescence (AID 1108).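 Further: E7 fragment applied at 1 µg/mL in TBST for 1 h at 4 C; score combines spot fluorescence with its signal to noise ratio.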 As to conditions: small-molecule microarray binding, fluorescence 635 nm; higher = more signal.
The nature of assay [12]: modulators of HCV replicon luciferase signal, primary screen, HCV replication inhibitor project, Huh7 cells, luciferase reporter (AID 1109).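 Further: huh7 hepatoma cells harbouring a luciferase neomycin HCV replicon reporter; luciferase luminescence as measure of HCV replicon replication; test concentration not given here.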 The settings on record: 48 h, higher = more signal. A general note: Replicon systems follow genome replication, usually without infectious particles.
Assay [13] has as its target Left-right determination factor 2 (Homo sapiens) (UniProt O00292). Description: LEFTY2 binders on small-molecule microarrays, primary screen, biochemical, small-molecule microarray, 635 nm fluorescence scan (AID 1110). The settings on record: LEFTY2 binding, higher = more signal.
Assay [14] has as its target Calmodulin-1 (Homo sapiens) (UniProt P0DP23). As to the kind of experiment: CALM1 binders on microarrays, EGTA buffer, profiling panel, biochemical, small-molecule microarray, Cy5-labelled CALM1 (AID 1111).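 Further: labelled calmodulin applied in Tris saline Tween buffer holding calcium plus EGTA and DTT.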 As to conditions: Cy5-CALM1 binding fluorescence, higher = more signal.
For assay [15] the target is unchanged. As to the kind of experiment: calcium-bound CALM1 binders on microarrays, profiling panel, artefact control for SMM control-protein annotation, biochemical, small-molecule microarray, Cy5-labelled CALM1, plus calcium (AID 1112).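 Further: score merges spot fluorescence with signal to noise from triplicate slides.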 The settings on record: Cy5-CALM1 binding fluorescence, higher = more signal.
Assay [16] is described as follows: small-molecule microarray binders of probe aWnt5a, primary screen, biochemical, biotinylated probe, 635/667 nm fluorescence (AID 1113).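 Further: score merges 667 nm fluorescence intensity with signal-to-noise per printed feature.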 As to conditions: higher = more signal.
Assay [17] in a line: small-molecule microarray binders of probe aShh, primary screen, biochemical, biotinylated probe, 635/667 nm fluorescence (AID 1114).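 Further: probe is biotin-labelled aShh protein from a stem cell growth factor screen; measures binding of labelled protein to compounds printed on the slide; score merges feature fluorescence at 667 nm with signal-to-noise.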 As to conditions: higher = more signal.
Assay [18] is described as follows: small-molecule microarray binders of probe aNog, primary screen, biochemical, biotinylated probe, 635/667 nm fluorescence (AID 1115).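 Further: probe is biotinylated aNog protein used at 0.15 µg/mL for 1 h at 4 C; z-score combines 667 nm fluorescence of each spot with its signal to noise.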 As to conditions: higher = more signal.
For assay [19], the target named is Torsin-1A-interacting protein 1 (Homo sapiens) (UniProt Q5JTV8). Description: LAP1 binders from COS7 cell lysate, primary screen, small-molecule microarray, 635/667 nm fluorescence (AID 1116). The settings on record: COS7-hLAP1 lysate binding, 635 nm fluorescence, higher = more signal.
The target in assay [20] is Alpha-bungarotoxin (Bungarus multicinctus) (UniProt P60615). As to the kind of experiment: alpha-bungarotoxin binders on microarray, profiling panel, artefact control for SMM control protein annotation, biochemical, small-molecule microarray, Alexa647 label, 635/667 nm fluorescence (AID 1117). The settings on record: alpha-BTX-A647 binding fluorescence, higher = more signal.
Alpha-bungarotoxin (Bungarus multicinctus), sequence (P60615 whole entry, looked up): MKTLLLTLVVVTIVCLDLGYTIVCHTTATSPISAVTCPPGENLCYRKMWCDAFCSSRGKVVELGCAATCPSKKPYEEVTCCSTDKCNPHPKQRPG

Follistatin-related protein 3 (Homo sapiens), sequence (O95633 whole entry, looked up): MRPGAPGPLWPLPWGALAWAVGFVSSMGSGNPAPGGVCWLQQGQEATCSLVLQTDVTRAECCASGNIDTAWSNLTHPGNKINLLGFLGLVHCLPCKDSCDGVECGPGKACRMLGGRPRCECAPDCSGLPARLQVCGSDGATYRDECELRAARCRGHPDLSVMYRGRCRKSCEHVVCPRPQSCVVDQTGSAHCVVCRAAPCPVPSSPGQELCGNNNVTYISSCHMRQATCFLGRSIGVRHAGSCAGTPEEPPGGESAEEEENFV
Left-right determination factor 2 (Homo sapiens), sequence (O00292 whole entry, looked up): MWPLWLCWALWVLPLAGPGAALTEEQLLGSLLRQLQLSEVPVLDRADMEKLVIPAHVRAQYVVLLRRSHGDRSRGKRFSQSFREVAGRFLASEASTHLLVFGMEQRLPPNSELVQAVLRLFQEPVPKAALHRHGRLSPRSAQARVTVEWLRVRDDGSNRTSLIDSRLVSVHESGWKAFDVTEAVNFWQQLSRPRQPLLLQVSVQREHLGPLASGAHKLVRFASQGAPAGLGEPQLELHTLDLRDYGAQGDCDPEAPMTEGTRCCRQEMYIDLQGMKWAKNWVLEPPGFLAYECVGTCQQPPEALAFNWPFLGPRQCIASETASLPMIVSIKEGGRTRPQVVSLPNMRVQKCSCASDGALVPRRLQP
Torsin-1A-interacting protein 1 (Homo sapiens), sequence (Q5JTV8 whole entry, looked up): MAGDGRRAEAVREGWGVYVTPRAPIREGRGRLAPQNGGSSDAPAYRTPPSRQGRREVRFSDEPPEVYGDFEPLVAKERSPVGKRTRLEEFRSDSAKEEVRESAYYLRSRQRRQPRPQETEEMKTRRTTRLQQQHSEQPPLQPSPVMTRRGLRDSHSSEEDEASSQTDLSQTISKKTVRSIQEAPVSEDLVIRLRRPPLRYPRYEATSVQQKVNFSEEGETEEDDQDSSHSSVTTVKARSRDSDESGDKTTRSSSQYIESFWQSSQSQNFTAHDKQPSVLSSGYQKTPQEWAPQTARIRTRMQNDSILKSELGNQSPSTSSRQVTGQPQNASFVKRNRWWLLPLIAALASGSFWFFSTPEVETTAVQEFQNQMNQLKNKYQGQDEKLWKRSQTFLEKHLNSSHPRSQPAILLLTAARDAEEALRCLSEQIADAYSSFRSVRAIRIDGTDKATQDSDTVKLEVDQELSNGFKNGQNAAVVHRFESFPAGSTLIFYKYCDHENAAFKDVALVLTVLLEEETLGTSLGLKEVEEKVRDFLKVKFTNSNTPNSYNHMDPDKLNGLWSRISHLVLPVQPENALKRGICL
Epidermal growth factor receptor (Homo sapiens), sequence (P00533 whole entry, looked up): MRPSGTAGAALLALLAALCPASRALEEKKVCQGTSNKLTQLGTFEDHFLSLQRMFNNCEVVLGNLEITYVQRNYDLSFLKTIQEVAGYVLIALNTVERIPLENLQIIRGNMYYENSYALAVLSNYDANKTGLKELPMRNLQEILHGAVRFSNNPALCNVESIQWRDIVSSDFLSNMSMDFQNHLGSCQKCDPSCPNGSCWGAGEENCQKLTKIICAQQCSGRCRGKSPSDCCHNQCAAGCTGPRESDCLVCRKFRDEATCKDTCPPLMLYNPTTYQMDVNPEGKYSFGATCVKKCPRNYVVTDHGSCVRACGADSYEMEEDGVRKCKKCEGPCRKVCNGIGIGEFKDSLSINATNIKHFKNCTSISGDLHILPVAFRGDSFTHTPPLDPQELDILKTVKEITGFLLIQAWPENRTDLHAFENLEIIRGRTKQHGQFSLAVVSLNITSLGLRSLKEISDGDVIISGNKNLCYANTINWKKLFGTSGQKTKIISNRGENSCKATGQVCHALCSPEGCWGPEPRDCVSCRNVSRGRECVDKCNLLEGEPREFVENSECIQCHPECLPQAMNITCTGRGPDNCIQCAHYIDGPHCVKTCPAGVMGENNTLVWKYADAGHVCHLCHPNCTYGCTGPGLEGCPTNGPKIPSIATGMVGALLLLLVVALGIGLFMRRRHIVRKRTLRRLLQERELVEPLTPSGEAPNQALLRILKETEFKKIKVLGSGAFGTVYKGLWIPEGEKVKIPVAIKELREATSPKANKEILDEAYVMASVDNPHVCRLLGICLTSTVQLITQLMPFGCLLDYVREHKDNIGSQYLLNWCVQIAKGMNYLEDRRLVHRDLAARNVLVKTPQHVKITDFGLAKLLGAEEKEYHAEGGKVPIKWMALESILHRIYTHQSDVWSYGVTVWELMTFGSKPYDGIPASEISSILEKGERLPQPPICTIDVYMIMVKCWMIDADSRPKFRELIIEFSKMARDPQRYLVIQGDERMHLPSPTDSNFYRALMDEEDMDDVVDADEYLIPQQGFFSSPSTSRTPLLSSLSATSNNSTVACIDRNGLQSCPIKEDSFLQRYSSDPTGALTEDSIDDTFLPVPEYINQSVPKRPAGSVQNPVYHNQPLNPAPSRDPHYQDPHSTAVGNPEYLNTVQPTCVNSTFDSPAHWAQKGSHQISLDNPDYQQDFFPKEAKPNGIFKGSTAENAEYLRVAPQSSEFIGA
Fibroblast growth factor 10 (Homo sapiens), sequence (O15520 whole entry, looked up): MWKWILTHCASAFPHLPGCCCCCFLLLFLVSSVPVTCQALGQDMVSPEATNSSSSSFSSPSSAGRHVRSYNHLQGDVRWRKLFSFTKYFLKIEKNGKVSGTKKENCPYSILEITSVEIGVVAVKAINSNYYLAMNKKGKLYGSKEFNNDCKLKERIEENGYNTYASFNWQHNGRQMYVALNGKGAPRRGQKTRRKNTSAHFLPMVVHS
Dickkopf-related protein 1 (Homo sapiens), sequence (O94907 whole entry, looked up): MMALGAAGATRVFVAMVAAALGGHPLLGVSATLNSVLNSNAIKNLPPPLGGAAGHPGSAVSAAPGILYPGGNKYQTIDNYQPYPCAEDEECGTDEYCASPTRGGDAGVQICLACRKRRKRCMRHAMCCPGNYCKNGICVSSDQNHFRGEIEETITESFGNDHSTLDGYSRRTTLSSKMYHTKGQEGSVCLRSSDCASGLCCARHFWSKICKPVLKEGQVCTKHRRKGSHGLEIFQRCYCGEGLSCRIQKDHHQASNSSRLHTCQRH

As to `CC(C)=CCCC(C)=CCON=C1C[C@@H](O)[C@@H](O)[C@@H]2[C@@H]3C(=O)N(Cc4ccc5c(c4)OCO5)C(=O)[C@@H]3CC[C@H]12`, the composite z-score in [1] was 0.567; in assay [2] it was -0.101; in [3], -0.257; in assay [5] it was 0.797; in assay [6], 0.327; in [7], 0.426. Moreover, the composite z-score in assay [8] was 0.821; in [9] it was 0.35; in [10], 1.02; in assay [11], 1.38; in [13], 0.546; in assay [14], -0.588. Further, the composite z-score in assay [15] is -1.11; in [16], -0.0346; in [17] it was -0.2; in [18], -0.28; in assay [19] it was 0.142; in [20], 0.168. For the same molecule, the z-score was 0.294 (inactive) in assay [4] and -1.45 in [12].
Take `CCN1C(=O)[C@H]2[C@H]3[C@H](O)[C@H](O)CC(=NOC[C@@H](O)COCc4ccco4)[C@H]3CC[C@H]2C1=O`: the composite z-score in [1] was 0.667; in assay [2] it was -1; in assay [3] it was -2.16; in assay [5], -0.169; in assay [6], 0.797; in assay [7], 0.816. For the same molecule, the composite z-score in [8] is 0.757; in [9] it was 1.39; in [10], 1.45; in [11], 0.296; in [13], 1.41; in assay [14], -2.21. Further, the composite z-score is -2.59 in [15]; -0.216 in [16]; -0.2 in assay [17]; -0.878 in assay [18]; -0.0551 in [19]; -0.441 in assay [20]. The values for the z-score in assay [4] and in assay [12] were 0.0809 (inactive) and -0.389, respectively.
On to `COC(=O)[C@@H]1CC[C@H](C)[C@@H](c2ccc(C)cc2)N1C(=O)c1ccc(C=NOC[C@H]2O[C@H](c3ccccc3)C=C[C@@H]2Oc2ccc(OC)cc2)cc1`, for which the composite z-score in assay [1] is 0.198; in assay [2], -0.0428; in assay [3] it was -0.32; in assay [5], 0.3; in assay [6], -0.245; in assay [7], 0.331. In addition, the composite z-score in [8] was -0.189; in assay [9] it was 0.15; in [10], 1.24; in [11], 0.404; in assay [13] it was 0.35; in assay [14] it was -0.156. Besides, the composite z-score in [15] was -0.551; in assay [16], 0.0104; in [17] it was -0.234; in assay [18] it was 0.0498; in assay [19] it was 1.18; in assay [20], 0.304. For the same molecule, the z-score was -0.0767 (inactive) in assay [4] and -0.739 in assay [12].
As to `CC(C)=NOC(C)CN1CCCCc2nc(C)c(C)cc21` (stereo not given), the composite z-score in assay [1] was 0.284; in assay [2], -0.261; in [3] it was -0.331; in assay [5] it was 0.151; in [6], 0.0285; in assay [7], 0.468. Further, the composite z-score in [8] was 0.473; in assay [9], 0.619; in [10], 1.04; in [11] it was 0.103; in assay [13] it was 0.576; in [14], -0.254. For the same molecule, the composite z-score was -0.66 in assay [15]; -0.113 in [16]; -0.0769 in assay [17]; -0.198 in assay [18]; 0.605 in assay [19]; -0.265 in assay [20]. Further, the z-score in [4] is 0.19 (inactive); in assay [12], -0.594.
Consider `CO[C@@H]1C=CCC(=O)N[C@@H](C)C(=O)OC[C@@H](NS(=O)(=O)c2ccc(C)cc2)[C@H](C)C=CCC(=O)OC[C@H]1C`, for which the composite z-score in assay [1] is -0.401; in [2] it was -0.298; in assay [3], -0.748; in assay [5], 0.238; in [6] it was -0.0731; in assay [7], 0.329. The composite z-score is 0.828 in assay [8]; 0.359 in assay [9]; 0.976 in assay [10]; -0.844 in assay [11]; 0.957 in assay [13]; -0.062 in assay [14]. Also, the composite z-score in assay [15] is -0.417; in assay [16], -0.18; in [17] it was 0.0442; in assay [18], -0.0116; in [19] it was -0.159; in assay [20], -0.135. Further, the z-score is -0.275 (inactive) in assay [4] and 0.46 in assay [12].
`O=C1C[C@@H](O)[C@@H](O)[C@@H]2[C@@H]3C(=O)N(Cc4ccccc4)C(=O)[C@@H]3CC[C@H]12`: the composite z-score is 0.465 in assay [1]; -0.0382 in assay [2]; -0.506 in assay [3]; 0.56 in assay [5]; 0.331 in [6]; 0.564 in [7]. The composite z-score was 0.643 in [8]; 0.608 in [9]; 0.3 in [10]; -0.234 in assay [11]; 0.804 in [13]; 0.0302 in assay [14]. Also, the composite z-score is -0.344 in assay [15]; -0.0869 in [16]; -0.138 in [17]; 0.0369 in [18]; 0.432 in assay [19]; 0.848 in assay [20]. Besides, the z-score is -0.0414 (inactive) in assay [4] and -0.0156 in assay [12].
